MCL1 BIM primary: inhibitors of human MCL1 binding to BIM-BH3 peptide. AID 2057. inhibition, % at 10.9 µM. GST-MCL1 / FITC-Bim-BH3 fluorescence polarization. Q07820. hit rate 0.68% among 320,000;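 active means inhibition above the mean inhibition of all tested compounds plus 3 SD, set per campaign, cut at about 40% in these data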;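 further: 0% = DMSO wells and 100% = unlabeled Bim-BH3 peptide control; higher means more loss of mP so more displacement of Bim peptide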
Target sequence (Q07820 whole entry, looked up): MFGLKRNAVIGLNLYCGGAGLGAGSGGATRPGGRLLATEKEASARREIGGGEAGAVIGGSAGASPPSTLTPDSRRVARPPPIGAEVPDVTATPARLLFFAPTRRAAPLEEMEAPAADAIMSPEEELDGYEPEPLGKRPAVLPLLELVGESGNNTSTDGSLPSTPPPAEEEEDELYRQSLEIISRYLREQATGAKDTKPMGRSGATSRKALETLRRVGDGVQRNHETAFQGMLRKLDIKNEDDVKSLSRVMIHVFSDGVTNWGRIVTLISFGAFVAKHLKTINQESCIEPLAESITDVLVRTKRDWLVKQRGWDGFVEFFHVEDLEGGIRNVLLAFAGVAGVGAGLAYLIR
Bim-Mcl-1: human Bim-Mcl-1 interaction inhibition. inhibition, % at 10 µM. Bead-based flow cytometry, Bim peptide-Mcl-1 binding. hit rate 0.1% among 190,000. Q07820; in the data active means inhibition above about 40%;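 further: 0% = no compound tracer wells and 100% = peptide blocker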
Mcl1 Noxa PPI: disrupts binding of human Mcl-1 to Noxa peptide | hit rate 1.5% among 220,000 | Q07820 | TR-FRET Mcl-1/Noxa peptide binding, 2 h | inhibition, % at 21.7 µM;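 active means compounds that cut the protein-peptide binding signal by more than 50% relative to plate controls in a single-dose test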;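 further: His-tagged Mcl-1 with rhodamine Noxa BH3 peptide and terbium anti-His antibody; 0% = Mcl-1 plus Noxa peptide wells and 100% = peptide-only wells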
Bcl-xL primary: Bcl-xL (human) inhibition | GST-Bcl-xL / FITC-Bim BH3 peptide fluorescence polarization | inhibition, % at 10.9 µM | hit rate 0.7% among 320,000;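 active means inhibition above the mean of all tested compounds plus 3 SD, cutoff set per campaign, cut at about 30% in these data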;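 further: 0% = DMSO wells and 100% = unlabeled Bim-BH3 peptide competitor; inhibitors lower millipolarization by displacing the labeled peptide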
Target sequence (Q07817 whole entry, looked up): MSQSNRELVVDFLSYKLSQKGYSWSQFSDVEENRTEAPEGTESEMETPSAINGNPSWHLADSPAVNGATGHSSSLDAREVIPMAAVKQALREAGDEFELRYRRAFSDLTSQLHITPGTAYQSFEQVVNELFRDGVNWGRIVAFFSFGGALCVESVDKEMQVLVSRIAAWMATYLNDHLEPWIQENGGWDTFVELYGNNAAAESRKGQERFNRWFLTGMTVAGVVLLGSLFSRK
Mcl1 Bid PPI: disrupts binding of human Mcl-1 to Bid peptide | TR-FRET Mcl-1/Bid-Dy647 peptide binding, 1536-well | inhibition, % at 21.7 µM | hit rate 0.97% among 220,000 | AID 1021;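 active means compounds that cut the binding signal by more than half at the single screening dose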;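 further: His-tagged Mcl-1 with europium anti-His antibody binding Bid BH3 peptide; 0% = Mcl-1 plus peptide wells and 100% = peptide-only wells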
GLD-1 TGE inh: GLD-1-TGE RNA interaction inhibition (C. elegans); inhibition, % at 5.96 µM; purified GLD-1 + fluorescein TGE RNA, fluorescence polarization; hit rate 0.44% among 320,000; AID 2280;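 active means percent inhibition above a per-plate cutoff, the plate mean of test compounds plus 3 SD, cut at about 30% in these data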;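 further: 0% = DMSO wells with GLD-1 and probe and 100% = wells lacking GLD-1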
* hit, by the source's call; / = no result shown. Hits are enriched below; roughly 2.3% of the tested compounds scored in any of these assays.

SMILES | MCL1 BIM primary | Bim-Mcl-1 | Mcl1 Noxa PPI | Bcl-xL primary | Mcl1 Bid PPI | GLD-1 TGE inh
CCCc1[nH]nc2c1C(Cc1ccccc1)C(C#N)=C(N)O2 (stereo unspecified) | -3.9 | 2.0 | 1.1 | 5.0 | -46.0 | 5.0
COc1ccc(CCNc2nc(-c3sc(C)nc3C)cs2)cc1OC | -4.7 | 0.0 | 60.0* | -4.5 | 73.4* | 0.7
Cc1ccc(C)c(N2C(=N)S/C(=C\c3ccc(-c4ccccc4C(=O)O)o3)C2=O)c1 | 6.0 | 2.0 | 8.8 | 6.6 | -26.7 | -29.9
CC1OC(OC2C(Oc3c(-c4ccc(O)cc4)oc4cc(O)cc(O)c4c3=O)OC(COC3O[C@@H](C)[C@H](O)[C@@H](O)C3O)C(O)C2O)C(O)C(O)C1O (stereo partly specified) | 0.7 | / | / | 2.6 | / | 0.1
CC(C)C[C@H]1COCCS(=O)(=O)N1Cc1ccc(Cl)c(Cl)c1 | -8.8 | / | / | 66.7* | / | 0.9
Cc1nc(NC(=O)COC(=O)C2=NNC(=O)CC2)c(Cl)cc1Cl | 14.6 | -1.0 | -10.9 | 7.1 | -4.6 | 6.8
O=C1CSC(=S)N1c1ccc(F)cc1 | 7.2 | / | / | -7.0 | / | -6.9
O=c1c(N=Nc2ccc(O)cc2)c(-c2ccccc2)[nH]n1-c1ccc([N+](=O)[O-])cc1 | -3.6 | 0.0 | 71.1* | -2.5 | 59.6* | 9.4
COc1cccc(N2CCN(CC(=O)NC(=O)NCc3ccco3)CC2)c1 | 30.4 | 1.0 | 62.1* | 6.4 | -50.1 | 2.2
Oc1ccc(/C=N/Nc2cccc3cccnc23)c(O)c1 | 11.9 | 0.0 | 61.5* | 7.8 | -39.4 | -1.3
COc1cccc(NS(=O)(=O)c2cc3c(cc2C)N(C(C)=O)CCO3)c1 | 6.0 | / | / | 4.7 | / | -0.2
COc1cccc(-c2cc(C(=O)NCC3CCCO3)on2)c1 (stereo unspecified) | 7.3 | / | / | 3.7 | / | 1.4
COc1ccc(-c2cc(C(=O)Nc3ccc(O)cc3)c3ccccc3n2)cc1OC | 8.5 | / | 31.5 | 6.6 | 54.3* | 5.5
COc1ccc(C)cc1NC(=O)C(NCC1CCCO1)c1ccccc1 (stereo unspecified) | 1.4 | -4.0 | 1.9 | 2.8 | 5.5 | 3.7
CN(C(=O)OCc1ccccc1)C(CC(N)=O)C(=O)O (stereo unspecified) | 3.5 | -1.0 | 3.8 | 7.5 | 2.7 | 8.8
COc1ccc2cc(C3CC(c4cccs4)=NN3C(C)=O)c(Cl)nc2c1 (stereo unspecified) | 1.4 | / | 14.9 | 1.5 | 53.8* | -8.2
CCN(CC)c1ccc(NC(=O)c2cccc(C)c2OC)c(C)c1 | -5.2 | 2.0 | 62.2* | 2.4 | -21.4 | 4.6
CC(NC(=O)NC1CCCCC1)C(c1cccs1)N1CCN(c2ccccc2)CC1 (stereo unspecified) | 0.4 | 0.0 | -7.2 | 0.2 | 92.2* | 1.7
Nc1nn2c(-c3ccccc3)cc(=O)[nH]c2c1N=Nc1ccc(Br)cc1 | / | 1.0 | 91.7* | / | 36.0 | /
CC1CCCCC12NC(=O)N(Cn1nnc3ccccc3c1=O)C2=O (stereo unspecified) | -0.7 | -7.0 | -4.8 | 0.3 | -13.1 | 31.1*
COC(=O)CCC(=O)OC1(C)C(=O)C=C2C=C(C3CC3)N(Cc3ccco3)C=C2C1=O (stereo unspecified) | 42.0* | / | 30.1 | 36.8* | -97.4 | 15.2
COc1ccc(C(=O)Nc2nc3cc(OC)c(OC)cc3c(=O)[nH]2)cc1 | 5.2 | 10.0 | -7.6 | 4.3 | 98.5* | 8.2
Cc1cc(CC(=O)O)c2oc(-c3ccoc3)cc(=O)c2c1 | 47.2* | / | / | 38.2* | / | 7.4
CC1CCC(=C(C#N)c2nc(-c3cc4ccccc4oc3=O)cs2)CC1 (stereo unspecified) | 5.3 | 0.0 | 10.5 | 3.7 | -16.0 | -4.0
Cc1ccccc1OCC(=O)Nc1ccc(C(=O)Nc2ccccc2C(=O)O)cc1 | 8.0 | / | / | 7.9 | / | 4.2
SMILES | MCL1 BIM primary | Bim-Mcl-1 | Mcl1 Noxa PPI | Bcl-xL primary | Mcl1 Bid PPI | GLD-1 TGE inh
Cc1cc(=O)oc2ccc(OC(=O)CN3C(=O)c4cccc([N+](=O)[O-])c4C3=O)cc12 | 6.9 | -3.0 | 32.9 | 5.8 | -11.2 | 3.5
O=C(CCN1C(=O)/C(=C/c2ccccc2)SC1=S)NNC(=O)c1cccnc1 | 4.5 | 0.0 | 19.3 | 4.6 | -1.0 | 5.2
Cc1ccc2c(c1)c(C)c(C)n2CC(O)Cn1nc(C)c(Br)c1C (stereo unspecified) | -0.6 | 58.0* | 14.3 | 4.9 | -17.1 | 2.4
Cc1ccc(C)n1-c1cccc(N)c1 | 45.3* | 3.0 | 21.6 | 36.0* | -76.5 | -10.9
Cc1ccccc1C1C(C#N)=C2NC(=O)c3c(sc4c3CCCCC4)N2C2=C1C(=O)CC(C)(C)C2 (stereo unspecified) | 33.7 | 1.0 | -110.9 | 29.7 | -129.9 | 101.1*
CC(=O)Nc1cccc(NC(=O)c2c(-c3c(Cl)cccc3Cl)noc2C)c1 | 4.2 | -3.0 | 67.2* | 6.4 | -1.9 | 5.3
CC(C)CNC(=O)CN(c1cccc(Cl)c1)S(C)(=O)=O | 3.9 | 0.0 | 36.4 | 0.3 | -30.1 | 6.6
Cc1onc(-c2c(Cl)cccc2Cl)c1C(N)=S | 3.9 | -4.0 | 16.3 | -0.1 | 50.9* | -5.7
CCOc1ccccc1-n1c(=O)c2ccccc2c2ccccc2c1=O | -3.3 | 6.0 | 10.0 | 3.5 | 54.2* | 4.0
COc1cc(OC)cc(C(=O)NCC(=O)OCC(=O)N2c3ccccc3NC(=O)C2(C)C)c1 | 1.8 | -1.0 | 10.5 | 0.1 | -10.1 | -5.0
O=C(CCCSc1ccccc1)Nc1nc(-c2ccccn2)cs1 | 19.4 | -1.0 | -62.6 | 10.7 | -65.9 | 0.2
COc1cccc(NC(=O)CN(C)CC(=O)NCC(=O)Nc2ccc(F)cc2)c1 | / | / | / | / | / | 9.5
CCC[n+]1c2ccccc2cc2ccccc21 | 19.7 | / | / | 36.5* | / | 28.6
O=C(Nc1ccccc1)Nc1ccc2ncoc2c1 | -0.3 | 91.0* | 15.3 | 1.8 | -27.4 | 6.0
CCn1c(=N)n(CC(O)c2ccco2)c2ccccc21 (stereo unspecified) | 12.3 | 2.0 | -7.7 | 16.3 | -42.1 | 3.0
CCOc1cc(/C=N/Nc2nn3cnnc3c3ccccc23)ccc1O | 12.1 | / | 56.2* | 10.8 | -71.8 | -3.6
CCOC(=O)c1[nH]cnc1C(=O)Nc1ccncc1 | 1.2 | -1.0 | -11.1 | -2.0 | 83.4* | 5.8
COc1ccc2nc(N3C(=O)CNC3=S)sc2c1 | -3.4 | / | -61.6 | -0.1 | -24.3 | -2.9
CC(C)n1c(SCC(=O)Nc2ccc3c(c2)OCO3)nc2c1c(=O)n(C)c(=O)n2C | 2.6 | 1.0 | -0.2 | 6.3 | 71.7* | 5.1
NC(=S)N/N=C/c1ccc(-c2ccc([N+](=O)[O-])cc2)o1 | -78.5 | 0.0 | 52.0* | -39.0 | -14.1 | 2.4
Cc1cc(C(=O)Nc2ccccc2N2CCOCC2)c(C)o1 | 0.2 | / | -3.5 | 3.7 | -37.1 | 5.1

Screening data (PubChem)
